Results taken from PubChem BioAssay (NCI).
About 83,000 compounds went through this panel and 20% of them were active in at least one assay; those are over-represented in the sample as a whole.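 How to read the values: 0–100, growth inhibition (40 = 60% inhibited); 0, no net growth; -100 to 0, cell death (-40 = 40% of starting cells died; -100 = all dead).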 Active and inactive are the calls of the source. Rule for the calls: active = growth percent below 10; inactive = the rest.

Experiments:
Assay in all cases: NCI-60 one-dose screen, 48 h (100 = growth as untreated, 0 = no growth, -100 = all killed)
Conditions in all cases: 10 µM unless noted
DU-145 prostate = system: DU-145 prostate
K-562 leukemia = system: K-562 leukemia
MALME-3M melanoma = system: MALME-3M melanoma
MDA-MB-231 breast = system: MDA-MB-231 breast
SF-268 CNS = system: SF-268 CNS
SF-295 CNS = system: SF-295 CNS
SF-539 CNS = system: SF-539 CNS
M14 melanoma = system: M14 melanoma
RXF 393 renal = system: RXF 393 renal

Measured: growth

Cc1ccsc1C(NC(=O)c1ccccc1)c1cc(Cl)c2cccnc2c1O (stereo unspecified)
active: SF-295 CNS 1.35%
inactive: DU-145 prostate 41.2% | K-562 leukemia 10.4% | MALME-3M melanoma 47.4% | MDA-MB-231 breast 37.8% | SF-268 CNS 31.6% | SF-539 CNS 18.7% | M14 melanoma 12.3%

CCc1nc2cc(/C=C/C(=O)NO)ccc2c(=O)n1CCc1ccc(F)cc1
active: DU-145 prostate -5.02% | K-562 leukemia 4.68% | MDA-MB-231 breast -6.12% | RXF 393 renal -29.5% | SF-268 CNS 9.29% | SF-539 CNS 4.06%
inactive: SF-295 CNS 10.4%

Cc1sc2c(c1C)c(=O)nc1c(-c3nc4ccccc4s3)n[nH]n12
inactive: DU-145 prostate 106% | K-562 leukemia 94% | MALME-3M melanoma 97.1% | MDA-MB-231 breast 87.6% | SF-268 CNS 96.1% | SF-295 CNS 92.3% | SF-539 CNS 96.5% | M14 melanoma 98.6%

CC(C)[C@@H](C)/C=C/[C@@H](C)[C@H]1CCC2=C3C=CC4=CC(=O)CC[C@]4(C)[C@H]3CC[C@@]21C
inactive: DU-145 prostate 105% | K-562 leukemia 92.6% | MALME-3M melanoma 110% | MDA-MB-231 breast 105% | SF-268 CNS 98.9% | SF-295 CNS 94.9% | SF-539 CNS 106% | M14 melanoma 98.6%

CC1(/C=N/NC(N)=S)NC(=O)NC1=O (stereo unspecified)
inactive: DU-145 prostate 107% | K-562 leukemia 89.4% | MALME-3M melanoma 107% | MDA-MB-231 breast 99.2% | SF-268 CNS 102% | SF-295 CNS 108% | SF-539 CNS 110% | M14 melanoma 103%

COC(=O)[C@]12CC[C@@H](C)[C@H](C)[C@@H]1C1=CC[C@@H]3[C@@]4(C)C(C#N)=CC(C)=C4CC[C@@]3(C)[C@]1(C)CC2
inactive: DU-145 prostate 99.3% | K-562 leukemia 84.5% | MALME-3M melanoma 87.5% | MDA-MB-231 breast 85.4% | SF-268 CNS 85.3% | SF-295 CNS 85.4% | SF-539 CNS 91.8% | M14 melanoma 77.2%

COc1cnc2c(c1)C(=O)c1c-2n(CCCNC2=NCCS2)c(=O)c2cc(Cl)ccc12
active: DU-145 prostate -76.7% | K-562 leukemia -58.3% | MDA-MB-231 breast -70.7% | SF-268 CNS -49.4% | SF-295 CNS -93.5% | SF-539 CNS -84.4%
inactive: RXF 393 renal 39%

Cc1cc2c3c(cccc3c1)C(=O)c1ccccc1-2
inactive: DU-145 prostate 98.9% | K-562 leukemia 98.8% | MALME-3M melanoma 90.8% | MDA-MB-231 breast 92.6% | SF-268 CNS 92% | SF-295 CNS 103% | SF-539 CNS 97.2% | M14 melanoma 92.6%

N#Cc1c(C(F)(F)F)cc(Nc2ccc3nc(NCCN4CCCC4)oc3c2)n2c1nc1ccccc12
inactive: DU-145 prostate 89% | K-562 leukemia 11.8% | MDA-MB-231 breast 32.7% | RXF 393 renal 55.4% | SF-268 CNS 78.8% | SF-295 CNS 74.7% | SF-539 CNS 86.4% | M14 melanoma 84.4%

COc1ccc(OC)c(NC2=C(SCCc3ccccc3)C(=O)c3ccccc3C2=O)c1
inactive: DU-145 prostate 92.2% | K-562 leukemia 91.2% | MALME-3M melanoma 90.8% | MDA-MB-231 breast 62.8% | SF-268 CNS 84.6% | SF-295 CNS 92.2% | SF-539 CNS 85.7% | M14 melanoma 83.3%

O=C(N/N=C/c1ccc(Cl)cc1)c1cc(-c2cc3ccccc3o2)nn1-c1ccccc1
inactive: DU-145 prostate 87% | K-562 leukemia 91.1% | MALME-3M melanoma 105% | MDA-MB-231 breast 92.5% | SF-268 CNS 108% | SF-295 CNS 107% | SF-539 CNS 84.9% | M14 melanoma 99.3%

COC(=O)[C@]12CC[C@@H](C)[C@H](C)[C@@H]1C1=CC[C@@H]3[C@@]4(C)C(c5cnco5)=C[C@@](C)(CO)C4=CC[C@@]3(C)[C@]1(C)CC2
inactive: DU-145 prostate 29.4% | K-562 leukemia 30.8% | MALME-3M melanoma 87.6% | MDA-MB-231 breast 58.8% | SF-268 CNS 63% | SF-295 CNS 31.2% | SF-539 CNS 66.4% | M14 melanoma 63.4%

O=C1CC(c2ccc3c(c2)OCO3)c2ncn(-c3ccc(Cl)cc3)c2N1 (stereo unspecified)
active: SF-539 CNS 1.25% | M14 melanoma -2.01%
inactive: DU-145 prostate 18.3% | K-562 leukemia 14.3% | MALME-3M melanoma 62.6% | MDA-MB-231 breast 44.3% | SF-268 CNS 44.4% | SF-295 CNS 70.8%

COC(=O)CC[C@@H](C)[C@H]1CC[C@H]2C3CC[C@@H]4C[C@@H]5CC[C@]4(C)[C@@]3(O5)[C@H](Br)[C@@H](Br)[C@]12C (stereo partly specified)
inactive: DU-145 prostate 101% | K-562 leukemia 78.2% | MALME-3M melanoma 103% | MDA-MB-231 breast 99.4% | SF-268 CNS 91.2% | SF-295 CNS 99.3% | SF-539 CNS 103% | M14 melanoma 90.6%

Cc1ccc2oc(=O)cc(-c3cc(-c4cc5ccccc5oc4=O)nc(N)c3C#N)c2c1
inactive: DU-145 prostate 61.6% | K-562 leukemia 81% | MALME-3M melanoma 51.3% | MDA-MB-231 breast 55.5% | SF-268 CNS 48.1% | SF-295 CNS 63.4% | SF-539 CNS 59.8% | M14 melanoma 85.7%

CC1(O)CCC(Nc2cc(-c3ccc(C(F)(F)F)cc3)c(C#N)c3nc4ccccc4n23)CC1 (stereo unspecified)
inactive: DU-145 prostate 67.8% | K-562 leukemia 73.1% | MDA-MB-231 breast 50.4% | RXF 393 renal 53.2% | SF-268 CNS 64.5% | SF-295 CNS 51.9% | SF-539 CNS 63.4%

CCCCCCCC(=O)SCC/C=C/[C@@H]1CC(=O)NCc2cc(ccn2)C2=N[C@@](C)(CS2)C(=O)N[C@@H](C(C)C)C(=O)O1
inactive: DU-145 prostate 11.8% | K-562 leukemia 10.3% | MALME-3M melanoma 11.4% | SF-268 CNS 11.8% | SF-539 CNS 17%
active: MDA-MB-231 breast 3.63% | SF-295 CNS -62.2% | M14 melanoma 4.89%

COc1cnc2c(c1)C(=O)c1c-2n(CCCN2CCOCC2)c(=O)c2cc(Cl)ccc12
inactive: DU-145 prostate 17.8% | K-562 leukemia 27.5% | MDA-MB-231 breast 64.1% | SF-268 CNS 29.1% | M14 melanoma 11.9%
active: RXF 393 renal 1.67% | SF-295 CNS 8.59% | SF-539 CNS 6.36%

Cc1ccc(-c2nc3ccc(Cl)cn3c2NC2CCCCC2)o1
inactive: DU-145 prostate 104% | K-562 leukemia 74.5% | MDA-MB-231 breast 84.7% | RXF 393 renal 83.1% | SF-268 CNS 80% | SF-295 CNS 91.3% | SF-539 CNS 95.4% | M14 melanoma 101%

COc1ccc(C2CC(=O)c3c(O)c(OC)c(OC)c(OC)c3O2)c(O)c1 (stereo unspecified)
active: SF-295 CNS 7.86% | SF-539 CNS -7.78%
inactive: DU-145 prostate 22.2% | K-562 leukemia 13.9% | MALME-3M melanoma 64.7% | MDA-MB-231 breast 24.9% | SF-268 CNS 44.4% | M14 melanoma 12.6%

CO/C=C/C(=O)c1cc2cnc3c(=N)cc(NC(=O)C(C)C)c([nH]1)c23
active: DU-145 prostate 4.45% | K-562 leukemia 3.9% | MALME-3M melanoma -77.5% | MDA-MB-231 breast -31% | SF-268 CNS -47.4% | SF-295 CNS -51.6% | SF-539 CNS -57% | M14 melanoma -61.3%

COC(=O)[C@@H](C)CNS(=O)(=O)N(c1cc(C(F)(F)F)cc(C(F)(F)F)c1)C1CCN(Cc2ccc(F)cc2)CC1
inactive: DU-145 prostate 92.9% | MALME-3M melanoma 43.8% | MDA-MB-231 breast 71% | SF-268 CNS 84.4% | SF-295 CNS 81.1% | SF-539 CNS 73.5% | M14 melanoma 58.5%

CC1CCC(n2cnc3c(Cl)ncnc32)O1 (stereo unspecified)
inactive: DU-145 prostate 112% | MALME-3M melanoma 88.5% | MDA-MB-231 breast 105% | SF-268 CNS 105% | SF-295 CNS 95.5% | SF-539 CNS 97.5% | M14 melanoma 93.8%

Nc1cc2c(cc1Br)-c1c(C(=O)O)cccc1C2O (stereo unspecified)
inactive: DU-145 prostate 110% | MALME-3M melanoma 98.2% | MDA-MB-231 breast 98.3% | SF-268 CNS 115% | SF-295 CNS 118% | SF-539 CNS 98.6% | M14 melanoma 98.9%

CC(=Nc1ccccc1)C1=C(O)C(Cc2ccccc2)NC1=O (stereo unspecified)
inactive: MALME-3M melanoma 58.6% | SF-268 CNS 14.1%
active: DU-145 prostate -31.5% | MDA-MB-231 breast -1.28% | SF-295 CNS -19.1% | SF-539 CNS -33.8% | M14 melanoma -16.6%

Oc1ccc(/C=N/Nc2nnc(N/N=C/c3ccc(O)cc3O)c3ccccc23)c(O)c1
active: DU-145 prostate -24.3% | MALME-3M melanoma -5.87% | MDA-MB-231 breast -13.6% | SF-268 CNS -5.14% | SF-295 CNS -38.1% | SF-539 CNS -42.1% | M14 melanoma -52.7%

Nc1nc(N)c2cc(CNc3ccc(C(=O)NC(CC(=O)O)C(=O)O)cc3)ccc2n1 (stereo unspecified)
inactive: DU-145 prostate 26.7% | MALME-3M melanoma 81.3% | MDA-MB-231 breast 95.8% | SF-268 CNS 29.7% | SF-295 CNS 28.5% | SF-539 CNS 15.6% | M14 melanoma 16.7%

COc1cc(C(=O)NNC(=O)c2ccc(NC(=O)CCl)cc2)cc(OC)c1OC
inactive: DU-145 prostate 91% | K-562 leukemia 53.7% | MDA-MB-231 breast 51.1% | RXF 393 renal 92.9% | SF-268 CNS 76.8% | SF-295 CNS 93.7% | SF-539 CNS 91.5% | M14 melanoma 82.6%

C=C1[C@@H](O)C[C@H]2C(C)(C)C[C@H](Cl)C[C@]2(C)[C@H]1C[C@H](O)[C@H]1CC(=O)NC1=O
active: DU-145 prostate -29.1% | K-562 leukemia 1.91% | MDA-MB-231 breast -31% | RXF 393 renal -63.2% | SF-268 CNS -20.8% | SF-295 CNS -29.2% | SF-539 CNS -35.4% | M14 melanoma -75.5%

CCc1nc2cc(F)c(/C=C/C(=O)NO)cc2c(=O)n1CCc1ccccc1
inactive: MDA-MB-231 breast 15.4% | SF-268 CNS 16% | SF-295 CNS 11% | M14 melanoma 15.7%
active: DU-145 prostate 7.93% | K-562 leukemia 7.24% | RXF 393 renal -13.5% | SF-539 CNS 4.01%
